This is a sample that favours compounds with a hit; in the whole collection about 2.1% have one here.
KKLEB cytotox – cytotoxicity in KKLEB CF airway cells, primary screen, cytotoxicity control for CF NF-kB inhibitor project, cell-based, uHTS, fluorescence assay plates; KKLEB CF airway cells viability, ATPlite luminescence, overnight; hits give low values; cells stimulated with P. aeruginosa culture filtrate; activity change (cytotoxicity), % at 5 µM; hit rate 0.36% among 360,000; AID 602141, 2011;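 active = corrected activity change at or below -50% at 5 µM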
PAX8 inh HTS – inhibitors of PAX8-driven TPO luciferase reporter, primary screen, RMG-I cells, single concentration | AID 652154, 2013 | hit rate 1.2% among 360,000 | inhibition, % at 12.6 µM | SteadyGlo, 24 h;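 active = mean replicate inhibition at least 60% with every replicate also reaching 60%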;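 also: luciferase light reporting Pax8 driven TPO promoter activity; plate controls were median of neutral control wells for no effect and mitoxantrone controls for full effect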
EWS-Fli block – EWS/Fli-driven NR0B1 reporter inhibitors, primary screen, A673 cells, NR0B1 luciferase, luminescence, MLPCN library; viability-normalised; inhibition, % at 12.6 µM; hit rate 0.67% among 350,000;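 active = mean inhibition of at least 50% after viability correction, with every replicate also passing that limit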;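 also: firefly luciferase signal divided by Alamar Blue viability fluorescence both relative to DMSO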
CF NFkB inh – inhibitors of PAF-induced NF-kB signaling, primary screen, cell-based, GFP fluorescence, uHTS. inhibition, % at 5 µM. hit rate 0.86% among 360,000. KKLEB NF-kB-GFP reporter, GFP fluorescence overnight. AID 588850, 2011;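 active = at least 50% inhibition at 5 µM, scaled per plate between neutral and stimulator controls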;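 also: PAF is a Pseudomonas aeruginosa culture filtrate used as stimulus; plate controls were PAF-stimulated DMSO wells for no effect and unstimulated DMSO wells for full effect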
HIF-2a block – HIF-2a reporter inhibitors, primary screen, luminescence, 786-0 RCC cells; 786-0 RCC cells HIF-2a reporter, luciferase luminescence, overnight; inhibition, % at 18.8 µM; hit rate 0.72% among 360,000; AID 624352, 2012;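 active = inhibition of the luminescence signal of 40% or more relative to plate controls, in a single-dose primary screen at 18.75 µM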
An asterisk follows results filed as active; u = inconclusive; x = not tested or not shown; ! = a repeat was not active.

SMILES | KKLEB cytotox | PAX8 inh HTS | EWS-Fli block | CF NFkB inh | HIF-2a block
CNC[C@@H]1OCCCC[C@@H](C)Oc2ccc(NC(=O)Nc3ccc4c(c3)OCO4)cc2C(=O)N([C@H](C)CO)C[C@H]1C | x | -19.0 | 4.4 | x | x
CCn1c(O)c(/C=C2\C=NN=C2c2ccc(C)cc2)sc1=S | 6.5 | -9.5 | -5.4 | -4.7 | 9.9
CCCc1ccc(C(=O)O/N=C(\N)c2ccccn2)cc1 | -43.4 | 105.6* | 88.0* | 6.9 | 63.4*
CC(=O)Nc1cccc(-c2ccnc3c2CC(C)(C(=O)Nc2cccc(Oc4ccccc4)c2)O3)c1 (stereo not given) | -15.9 | 63.9* | 20.1 | 44.2 | 11.9
C[C@H]1CN([C@@H](C)CO)S(=O)(=O)c2ccc(-c3ccc(F)cc3)cc2O[C@H]1CN(C)C | x | x | 3.1 | x | x
O=C(CN1C(=O)c2ccccc2S1(=O)=O)Nc1ncccn1 | 9.7 | -9.3 | 0.1 | 1.1 | 3.0
CSc1nnnn1-c1ccc(Cl)cc1 | -6.7 | 3.6 | -2.7 | 0.5 | 22.9
CC1(C)CC(=O)C=C(C#CC2(O)CCCCC2)C1 | -16.6 | 108.5* | 11.3 | 19.9 | 33.7
C[C@H](CO)N1C[C@H](C)[C@@H](CN(C)C(=O)Nc2ccc3c(c2)OCO3)Oc2cc(C#Cc3ccncc3)ccc2S1(=O)=O | x | 100.2* | 49.0 | x | x
C[C@H](CO)N1C[C@H](C)[C@@H](CN(C)CC2CCCCC2)OCCCC[C@H](C)Oc2ccc(NC(=O)Nc3ccc(C(F)(F)F)cc3)cc2C1=O | x | 14.1 | 60.3* | x | x
COc1ccc(/C=C/C(=O)c2cc(F)ccc2OC(=O)c2ccc(OC)c(OC)c2)cc1OC | -4.6 | 2.9 | -2.0 | 4.6 | 1.7
Cc1ccc(Nc2nc(N)nc(CCl)n2)cc1 | -19.5 | 105.2* | 71.1* | 45.3 | -96.7
CC(C)CC1C(=O)N(Cc2cn(Cc3ccco3)nn2)CCS(=O)(=O)N1Cc1ccc(-c2cccc(CO)c2)cc1 (stereo not given) | 2.3 | 22.6 | 6.6 | 26.9 | 14.2
CC1(C)CC(=O)C2=C(C1)N=C1c3ccccc3C(=O)C1C2c1ccc(Cl)cc1 (stereo not given) | 3.6 | x | x | 34.6 | 47.1*
COc1ccc(NC(=O)Nc2ccc3c(c2)C(=O)N([C@H](C)CO)C[C@H](C)[C@H](CN(C)C(=O)Nc2cccc4ccccc24)O3)cc1 | x | 10.9 | -5.4 | x | x
COc1ccc(Br)cc1/C=C/C(=O)Nc1ccc2ccccc2c1 | 17.7 | -26.5 | -23.1 | -31.0 | -89.5
CN1C(=O)c2cc(NC(=O)c3ccccc3)ccc2OC[C@@H]2O[C@@H](CC(=O)O)CC[C@H]21 | x | -2.8 | -6.1 | x | x
CC(C)NC(=O)Nc1ccc2c(c1)C(=O)N([C@H](C)CO)C[C@@H](C)[C@@H](CN(C)Cc1ccc(Cl)c(Cl)c1)O2 | x | 5.8 | -1.8 | x | x
COc1ccc(S(=O)(=O)N[C@@H]2CC[C@H](CCNC(=O)c3ccccc3F)O[C@@H]2CO)cc1 | x | -0.3 | 2.4 | x | x
CN(C)c1ncc(S(=O)(=O)c2ccc(Cl)cc2)c(-c2ccccc2)n1 | -7.8 | 24.0 | x | 12.7 | 10.6
Cc1ccc(C)c(/C=C/C(=O)c2ccccc(=O)c2O)c1 | -10.6 | 26.3 | 32.8 | -17.2 | 71.7*
O=C(COC(=O)c1ccc[nH]c1=O)Nc1cc(S(=O)(=O)N2CCCCC2)ccc1Cl | 7.7 | -3.3 | 4.1 | 3.0 | 18.5
O=[N+]([O-])c1ccc(S(=O)Cc2ccccc2)c([N+](=O)[O-])c1 (stereo not given) | -19.7 | 121.1* | 36.1 | 85.5* | 93.0*
N=C1/C(=C/c2cccn2Cc2ccc(Cl)cc2)C(=O)N=C2SC=CN12 | -50.3* | x | x | 34.4 | -6.4
O=c1c2ccccc2sn1-c1cccc(Cl)c1 | -1.8 | -10.9 | 3.1 | 59.6* | -188.3
SMILES | KKLEB cytotox | PAX8 inh HTS | EWS-Fli block | CF NFkB inh | HIF-2a block
COc1cccc(S(=O)(=O)N2CC[C@@H]3[C@H](CO)N(C)c4ccc(C5=CCCCC5)cc4[C@@H]32)c1 | x | -13.7 | -1.5 | x | x
CCOc1ccccc1NS(=O)(=O)c1ccc(-c2cnc(C3CC3)o2)cc1 | 22.0 | 76.4* | x | 48.3 | 37.8
COc1ccc([Si](C)(C)[C@@H]2[C@@H](CCO)O[C@]3(C(=O)N(c4ccccc4)c4ccccc43)[C@H]2C)cc1 | x | 93.1* | 21.0 | x | x
CCN1CCN(c2ccc(S(=O)(=O)N3CCOCC3)cc2NC(=O)/C=C/c2ccc([N+](=O)[O-])cc2)CC1 | -1.1 | 72.2* | 50.8 | -28.9 | -12.8
CC(C)n1c(O)c(/C=C2\C=NN=C2c2ccccc2)sc1=S | 8.3 | -12.8 | 6.3 | 58.4* | 5.5
C/C=C/c1cnc2c(c1)C(=O)N([C@H](C)CO)C[C@H](C)[C@@H](CN(C)Cc1ccccc1)O2 | x | x | -4.5 | x | x
CCC(COC(=O)c1ccccc1)Oc1cc(NCc2ccccc2)c2ncn(C(C)C)c2c1 (stereo not given) | -12.0 | 64.1* | -3.6 | 34.1 | 18.1
CCCNC(=O)N(C)C[C@H]1Oc2ncc(C#CC3(O)CCCC3)cc2C(=O)N([C@H](C)CO)C[C@H]1C | x | -21.0 | -9.0 | x | x
CN1C(=O)/C(=C\c2cc(N=Nc3ccccc3)ccc2O)SC1=S | -36.3 | x | x | 50.1* | -33.4
COc1cc([C@H]2c3[nH]c4ccccc4c3C[C@H]3C(=O)N4[C@@H](c5cc(OC)c(OC)c(OC)c5)c5[nH]c6ccccc6c5C[C@H]4C(=O)N23)cc(OC)c1OC | -22.7 | x | x | 39.4 | 52.2*
COc1ccccc1NS(=O)(=O)c1cccc(C(=O)N/N=C/c2ccc([N+](=O)[O-])o2)c1 | -18.3 | 93.0* | 49.8 | 13.9 | -91.0
C[C@H](CO)N1C[C@H](C)[C@@H](CN(C)C(=O)NC2CCCCC2)Oc2cc(C#Cc3cccc(F)c3)ccc2S1(=O)=O | x | 16.1 | 1.1 | x | x
c1ccc2nc(-c3ccc(N4CCOCC4)cc3)ccc2c1 | -46.3 | x | x | -19.5 | -8.8
COc1cc(-c2noc(C)c2-c2ccc(N(C)C)nc2)cc(OC)c1OC | -23.2 | 74.2* | 61.4* | 36.8 | 28.6
C=CCOc1c(Cl)cc(C(=S)N2CCCC2)cc1OCC | -2.0 | 43.4 | 58.0* | -4.1 | 19.4
COc1ccc(/C=C/C(=O)c2cc(Br)ccc2OC(=O)c2ccco2)cc1OC | 1.1 | 3.9 | -8.1 | 1.8 | 4.7
COc1cc(CCNC2=CC(=O)c3ncccc3C2=O)ccc1O | -2.1 | u | -1.6 | 77.9* | 39.5
C[C@H]1CN([C@@H](C)CO)C(=O)c2cccc(NS(=O)(=O)c3ccc(F)cc3)c2O[C@H]1CN(C)C | x | 0.5 | 3.9 | x | x
COc1ccc(S(=O)(=O)N(C)C[C@@H]2Oc3ccc(NC(=O)Nc4cccc5ccccc45)cc3CC(=O)N([C@@H](C)CO)C[C@@H]2C)cc1 | x | x | 4.9 | x | x
O=C(Cc1ccncc1)Nc1ccc2c(c1)[C@H]1C[C@H](CC(=O)N3CCCCC3)O[C@@H](CO)[C@H]1O2 | x | -2.3 | 8.9 | x | x
C[C@@H]1CN([C@@H](C)CO)C(=O)c2cc(NS(=O)(=O)c3ccc(Cl)cc3)ccc2O[C@@H]1CN(C)Cc1ccc(Cl)c(Cl)c1 | x | 5.5 | 15.1 | x | x

Screening results (PubChem)
